The assay deals with ANXA5. As to the kind of experiment: pooled miR-30 sensor sort-seq; sequence = guide strand. The note with it: shRNA.
For the sequence TTCTGATTTCAGGTCATCCAGA, the sensor-assay potency score (higher = more potent) was -0.946.
Regarding TTTCTGTCAGTACTTTTTCATT, the sensor-assay potency score (higher = more potent) was -1.52.
Turning to TAAACTTAGTAACATTAAGTAC, the sensor-assay potency score (higher = more potent) is -0.822.
TTGGTCATGAGCATGCTAGTAT returned a sensor-assay potency score (higher = more potent) of -0.14.
TAATCTTTTGAATACAATCATC yielded a sensor-assay potency score (higher = more potent) of -1.12.
With TTAATTTTTCAAATTTTCCAGT, the sensor-assay potency score (higher = more potent) was 0.274.
As for TTCATAAGCATCATAAAGCCGA, the figure is -0.311.
The figure for TTCTTCTTCATAAACTTGTTTG is -0.985.
The figure for TAGATTTCACAACAGCAAGGAG is -0.538.
The sequence TACTTGTCAAACACCTTTCTCA yielded a sensor-assay potency score (higher = more potent) of 0.224.
Sequence TTCTTCTATGACGTGTATGTGT displayed a sensor-assay potency score (higher = more potent) of -0.0894.
As for TTTCATTTGTTCCAGCTCCCTT, the figure is -0.639.
With TAGCATAATAGAGGGTCTCTGC, the sensor-assay potency score (higher = more potent) was -0.439.
The figure for TTTCACAACAGCAAGGAGTAGT is -0.0711; for TACACTTTAGTACTACAGCAGT it is -0.815; for TTCTTCCTAAACTCCTTCCTGA it is -0.49.
For the sequence TTCAACTTGAGCTTCATCAATT, the sensor-assay potency score (higher = more potent) was -0.586.
Regarding AACAGATCAATCTCACTCCTGG, the sensor-assay potency score (higher = more potent) is -0.0547.
Turning to TCAAATGAGACACACTTCGTGT, the sensor-assay potency score (higher = more potent) is -0.219.
In turn, TTCGAATAGATTTCACAACAGC had a sensor-assay potency score (higher = more potent) of -0.293.
As for TTCTTCATAAACTTGTTTGATG, the figure is -0.36.

These data come from the OligoGym collection.
Also: reference of the scale not given here.
